The list is not random: actives were taken first. Their share in the collection is about 6%.
Pol III holo inh: inhibitors of bacterial DNA polymerase III holoenzyme | Potency, µM (top dose mostly 57.1 µM) | 71,000 tested, 0.25% active | reconstituted DNA polymerase III holoenzyme replication, biochemical
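Reconstituted *E. coli* holoenzyme (0.35 nM Pol III, 1 nM beta, 154 nM SSB, 2 nM primase) was preincubated with compound for 15 min at RT. Synthesis on 1.4 nM ssM13Gori ran 35 min, then was stopped with PicoGreen/EDTA and read as dsDNA fluorescence.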
ERK AVP inh: inhibitors of vasopressin-stimulated ERK signaling pathway; Potency, µM (highest dose often 57.5 µM), usual class: inhibitors; 72,000 tested, 0.99% active; AID 995; HEK293-V1b, vasopressin-stimulated pERK AlphaScreen; note: nearly all actives have a fitted effect of over 55% in size
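qHTS, compounds titrated on V1b-expressing HEK293 cells. Preincubation 30 min at 37C, vasopressin 25 nM for 5 min, lysis 10 min, bead incubation 5 hr at room temperature.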
Luciferase inh: inhibitors of firefly luciferase. 72,000 tested, 2.2% active. Potency, µM (top dose mostly 57.1 µM), most hits filed as inhibitors. purified firefly luciferase, luminescence, 8 min; note: nearly all actives have a fitted effect of over 40% in size
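Here, luciferase activity is measured as luminescence following an 8 min room-temperature reaction at 10 uM ATP, pH 7.2. Every library sample is titrated.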
Tau filament bind: binders of human tau filaments. AID 596. recombinant tau filaments, thioflavin S fluorescence, 15 h; filaments grown with octadecylsulfate alongside compound. 71,000 tested, 2% active. Potency, µM (top dose mostly 57.1 µM). P10636;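 note: actives lower thioflavin S fluorescence by blocking filaments or displacing dye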
Target sequence (P10636 whole entry, looked up): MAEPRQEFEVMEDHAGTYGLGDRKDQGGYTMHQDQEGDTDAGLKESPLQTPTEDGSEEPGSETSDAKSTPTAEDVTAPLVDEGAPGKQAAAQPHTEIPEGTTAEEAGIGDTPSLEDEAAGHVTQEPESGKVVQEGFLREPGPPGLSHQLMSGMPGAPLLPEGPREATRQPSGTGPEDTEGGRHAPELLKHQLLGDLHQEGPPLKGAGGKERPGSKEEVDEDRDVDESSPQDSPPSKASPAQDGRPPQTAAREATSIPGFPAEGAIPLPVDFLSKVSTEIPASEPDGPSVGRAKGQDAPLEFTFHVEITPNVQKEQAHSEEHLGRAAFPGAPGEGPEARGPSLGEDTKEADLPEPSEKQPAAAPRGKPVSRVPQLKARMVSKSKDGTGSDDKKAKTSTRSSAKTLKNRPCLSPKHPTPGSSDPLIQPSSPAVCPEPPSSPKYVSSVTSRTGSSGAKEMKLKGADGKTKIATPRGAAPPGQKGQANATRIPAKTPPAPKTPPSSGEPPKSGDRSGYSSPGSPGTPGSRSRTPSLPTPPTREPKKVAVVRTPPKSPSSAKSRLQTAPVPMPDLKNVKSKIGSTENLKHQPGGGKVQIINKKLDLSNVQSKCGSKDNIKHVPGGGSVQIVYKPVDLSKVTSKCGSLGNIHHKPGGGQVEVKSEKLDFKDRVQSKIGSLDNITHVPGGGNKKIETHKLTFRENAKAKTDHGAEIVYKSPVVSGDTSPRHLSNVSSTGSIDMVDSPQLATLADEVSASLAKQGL
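Recombinant tau protein (human, 1 uM final) plus 30 uM ODS in HEPES pH 7.4 with NaCl, DTT and thioflavine S. Compound present from the start; fluorescence at 510 nm after 15 h, 37 C.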
Bst PK mod: alters activity of Bacillus stearothermophilus pyruvate kinase; 51,000 tested, 1.2% active; AID 361; purified pyruvate kinase, luminescence ATP production; ribose 5-phosphate activator present at AC10; Potency, µM; in the data active = potency below about 11 µM; inconclusive = mostly about 12 µM to 25 µM;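 the screen sought inhibitors and activators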
ALOX15 inhib: blocks human 15-lipoxygenase activity; purified 15hLO-1, xylenol orange hydroperoxide absorbance; Potency, µM (doses to about 57.1 µM), hits mostly inhibitors; 74,000 tested, 1.4% active; note: nearly all actives have a fitted effect of over 55% in size
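Hydroperoxide formed from arachidonic acid (50 uM) by purified human 15hLO-1 (40 nM) oxidizes ferrous iron, and the ferric-xylenol orange complex is read at 573 versus 405 nm. Compounds were preincubated 15 min; reaction ran 6 min at room temperature.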
Hits are given with their value; – = inactive; ? = inconclusive; · = not tested or not shown; [ ] = dose if it differs, or a comment. Unless noted, calls come from the whole dose curve; as a rule, active = well fitted curve in the direction sought with a large enough effect; inconclusive = small, poorly fitted or top-dose-only effect, or another doubt; inactive = no such curve, though single readings can be large; an effect the other way counts as inactive or inconclusive.

SMILES	Pol III holo inh	ERK AVP inh	Luciferase inh	Tau filament bind	Bst PK mod	ALOX15 inhib
O=C(/C=C/Nc1ccccc1Br)c1ccccn1	–	–	0.1µM	–	·	–
COCCNc1nc(-c2ccccc2Cl)nc2ccccc12	–	?	–[2.29 µM]	–	·	–
CC(C)[C@@H](CC(=O)N[C@@H]1CCNC[C@H]1C(=O)N[C@H](CC(=O)N[C@@H](CCC(=O)O)CC(=O)O)Cc1c[nH]c2ccccc12)NC(=O)C[C@H](CO)NC(=O)[C@@H]1CNCC[C@H]1N	–	·	·	?	·	·
COc1ccccc1-c1nc(NCCc2cnc[nH]2)c2ccccc2n1	–	–	–[2.29 µM]	–	·	–
COc1nc(C)ccc1-c1noc(-c2ccco2)n1	–	–	7.9µM	–	–	–
CN(C)c1ccc(-c2nc(NCCc3cnc[nH]3)c3ccccc3n2)cc1	–	–	0.794µM	–	·	–
O=C(COC(=O)CCCc1c[nH]c2ccccc12)Nc1ccc2c(c1)OCO2	–	39.8µM	–	–	–	?
COc1ccccc1OCC(=O)Nc1ccc(S(=O)(=O)N2CCCCCC2)cc1	–[11.4 µM]	25.1µM	–	–[11.4 µM]	·	–[11.4 µM]
C=C(C)C(=O)OCCCCCC	–	–	·	–	·	–
COc1ccc(Oc2ncc3nc(-c4cc(F)cc(F)c4)c(=O)n(C[C@H]4CCCO4)c3n2)cc1	–	–	–[11.4 µM]	?	·	–
CCOC(=O)c1cccc(NC(=O)c2cc3sccc3n2C)c1	–	–	?	–	·	–
O=C(COc1ccc(Cl)cc1Cl)NC(=O)N1CCCCC1	–	–	–	–	·	–
Cc1ccc(NCN2C(=O)C3C4C=CC(C4)C3C2=O)cc1 (configuration not stated)	–[11.4 µM]	–	–	–[11.4 µM]	·	–[11.4 µM]
CC(C)C(c1nnnn1Cc1ccco1)N1CCN(c2nc3ccccc3s2)CC1 (configuration not stated)	–	2µM	–	–	–	–
Cc1ccccc1N=C1NC(=O)CS1	–	–	–	–	–	–
O=C1C(C=NCc2cccnc2)=C(O)c2ccccc21	–[11.4 µM]	–	10µM	?	·	–[11.4 µM]
CC[C@@H]1OC(=O)[C@@H](C)[C@H](O[C@@H]2C[C@@](C)(OC)[C@@H](O)[C@H](C)O2)[C@H](C)[C@H](O[C@@H]2O[C@@H](C)C[C@@H](N(C)C)[C@H]2O)[C@@](C)(O)C[C@H](C)C(=O)[C@@H](C)[C@H](O)[C@@]1(C)O	–	·	–[11.4 µM]	?	·	·
Clc1ccc(-c2nnc(-c3ccccc3)o2)c(Cl)c1	–	–	2µM	–	2.5	–
CN(C)c1ccc(-c2cc(NCc3cccnc3)ncn2)cc1	–	–	–[2.29 µM]	–	·	–
C=CCn1c(-c2cccs2)nc2nc3ccccc3nc21	–	–	20µM	20µM	·	–
CC(C)(C)N1C(=O)[C@H]2[C@@H]3[C@H](O)C=CC(=O)[C@H]3CC[C@H]2C1=O	·	–[11.5 µM]	–[11.4 µM]	·	·	–[11.4 µM]
c1ccc(CNc2nc(-c3ccoc3)nc3ccccc23)cc1	–	–	–[2.29 µM]	16µM	·	–
COC(=O)Nc1ccc(C)cc1NC(=O)OC	–	–	–	–	–	–
COc1cccc(C(=O)Nc2cccc(NC(C)=O)c2)c1	–	–	–	–	·	–
O=C(/C=C\Nc1ccccn1)c1ccccc1	–	–	3.16µM	–	·	–
SMILES	Pol III holo inh	ERK AVP inh	Luciferase inh	Tau filament bind	Bst PK mod	ALOX15 inhib
O=c1cc(-c2ccccc2)[nH]c2nc3ccccc3n12	–	–	2.5µM	–	1	–
CC12C=C(/C=C/CCc3ccco3)C(C)(C1)C(CCc1ccco1)CC2=O (configuration not stated)	·	–[11.5 µM]	·	·	·	?
CN1CCN(c2ncc3ncc(=O)n(CCC#N)c3n2)CC1	–	–	–[11.4 µM]	–	·	–
O=C(Nc1nc2ccccc2[nH]1)c1ccc(F)cc1	–	–	3.16µM	–	3.11	–
COc1ccc(-c2nn3c(-c4ccccc4)nnc3s2)cc1	–	?	–	–	3.39	–
O=C(NCCc1nc2ccccc2[nH]1)c1ccc(F)cc1	–	–	–	–	–	–
CCN1C(=O)CC(N2CCN(c3ccc(C(=O)c4ccccc4)cc3)CC2)C1=O (configuration not stated)	–	16µM	?	–	·	–
Cc1oc(/N=C/c2cccc3ccccc23)c(C#N)c1C	–[11.4 µM]	?	–	0.79µM	·	?
Cc1ccc2[nH]c3nc(CCCn4ccnc4-c4ccccc4)nnc3c2c1	·	–[11.5 µM]	–[11.4 µM]	·	·	–[11.4 µM]
CCNc1ncc2ncc(=O)n(Cc3ccc(F)cc3)c2n1	–	?	–[11.4 µM]	–	·	–
COc1ccc(C(=O)NC(=O)Nc2cc(C)ccn2)cc1	–	–	0.501µM	–	0.635	–
COc1ccc(C(CC(=O)Nc2nccs2)n2cccc2)cc1 (configuration not stated)	–	–	16µM	–	·	–
Cc1cc(N2CCN(S(=O)(=O)c3ccccc3)CC2)c2ccccc2n1	–[11.4 µM]	32µM	–	–[11.4 µM]	·	–[11.4 µM]
O=C(/C=C\c1ccc(O)c(O)c1)O[C@H]1C[C@@](O)(C(=O)O)C[C@H](O)[C@@H]1O	–	·	–[11.4 µM]	?	·	·
CCNc1ncc2nc(-c3cccs3)c(=O)n(Cc3ccc(F)cc3)c2n1	–	–	–[11.4 µM]	–	·	–
CCN1CCN(Cc2ccc(NC(=O)Nc3ccccc3OC)cc2)CC1	–	–	?	–	·	3.2µM
CC(=O)NCCNc1nc(-c2cccnc2)nc2ccccc12	–	–	–[2.29 µM]	–	·	–
O=C(Nc1nc2ccccc2[nH]1)c1ccccc1F	–	–	1µM	–	1.36	–
CCN1CCN(C(=O)Nc2ccc(Cc3ccc(NC(=O)N4CCN(CC)CC4)cc3)cc2)CC1	–	–	13µM	–	·	–
O=c1c2ccccc2nc2n1CCCCC2	–	–	–	–	–	–
CCC(C)n1c(-c2cccs2)nc2nc3ccccc3nc21 (configuration not stated)	–	–	–	12.6µM	–	–
